Source: PubChem BioAssay
Active and inactive are the calls of the source. Unless noted, how the calls were made is not given here.

Key:
[1] = tested on: Wnt5a (protein binding on small-molecule microarray); assay: Wnt5a binders on small-molecule microarray, primary screen, biophysical, 635/667 nm fluorescence (AID 1142); conditions: 635 nm fluorescence, higher = more signal;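 further: fluorescence read at 667 nm with signal to noise per printed feature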
[2] = cell viability in Huh7 cells, primary screen, cytotoxicity control for HCV replication inhibitor project, CellTiter-Glo luminescence, basal, 48 h (AID 1143); conditions: Huh7 HCV replicon, higher = more signal, called active from +8 up or from −8 down;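 further: Huh7 hepatoma cells carrying a hepatitis C replication reporter with no stimulus; test concentration not given here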
[3] = P. aeruginosa biofilm formation inhibitors, primary screen, PAO1 strain, BacTiter-Glo luminescence, LB-PBS (AID 1144); conditions: 12 h, higher = more signal
[4] = CREB reporter modulators without forskolin, primary screen, cell-based, PC12, CRE-LacZ reporter, unstimulated (AID 1145); conditions: no forskolin, luminescence, 4.5 h, higher = more signal, called active from +8 up or from −8 down
[5] = CREB reporter modulators under forskolin, primary screen, cell-based, PC12, CRE-LacZ reporter, forskolin-stimulated (AID 1146); conditions: luminescence, 4.5 h, higher = more signal, called active from +8 up or from −8 down;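 further: PC12 cells with 6xCRE LacZ reporter stimulated by forskolin 10 µM; beta-galactosidase reporter signal reflecting CREB driven transcription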
[6] = target: Streptavidin (Streptomyces avidinii) (UniProt P22629); assay: streptavidin binders on small-molecule microarray, primary screen, artefact control for SMM compound annotation, biophysical, 635/667 nm fluorescence (AID 1147); conditions: streptavidin binding, higher = more signal;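 further: signal reflects streptavidin binding to arrayed compounds as a control protein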
Sequence of Streptavidin (Streptomyces avidinii) (P22629 whole entry, looked up): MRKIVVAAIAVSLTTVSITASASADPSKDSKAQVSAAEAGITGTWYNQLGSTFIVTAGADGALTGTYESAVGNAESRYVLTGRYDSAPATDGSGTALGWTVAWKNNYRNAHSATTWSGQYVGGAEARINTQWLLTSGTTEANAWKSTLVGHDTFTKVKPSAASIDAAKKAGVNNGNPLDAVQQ

[7] = small-molecule binders of probe aInhba, primary screen, biochemical, small-molecule microarray, 635/667 nm fluorescence (AID 1148); conditions: higher = more signal;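 further: score merges 667nm spot fluorescence with signal-to-noise for antibody binding to printed compounds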
Torsin-1A (Homo sapiens) [8] = target: Torsin-1A (Homo sapiens) (UniProt O14656); assay: torsin A binders from cell lysate, primary screen, small-molecule microarray, wild-type, 635/667 nm (AID 1149); conditions: COS7 hTOR1A-WT lysate, 635 nm fluorescence, higher = more signal
Sequence of Torsin-1A (Homo sapiens) (O14656 whole entry, looked up): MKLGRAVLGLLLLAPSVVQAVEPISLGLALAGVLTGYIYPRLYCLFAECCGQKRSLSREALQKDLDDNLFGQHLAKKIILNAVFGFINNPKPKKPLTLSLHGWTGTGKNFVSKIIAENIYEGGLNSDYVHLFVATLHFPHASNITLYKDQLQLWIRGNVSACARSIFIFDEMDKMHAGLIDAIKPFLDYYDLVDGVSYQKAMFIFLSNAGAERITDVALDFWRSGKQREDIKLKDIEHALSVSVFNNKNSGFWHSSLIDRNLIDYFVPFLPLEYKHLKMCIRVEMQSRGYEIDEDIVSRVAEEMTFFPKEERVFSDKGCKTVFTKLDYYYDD

Torsin-1A (Homo sapiens) [9] = target: Torsin-1A (Homo sapiens) (UniProt O14656); assay: small-molecule binders of mutant TOR1A in lysate, primary screen, cell lysate, small-molecule microarray, COS7 lysate, 635/667 nm fluorescence (AID 1150); conditions: COS7 hTOR1A mutant lysate, 635 nm fluorescence, higher = more signal;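 further: score pools 667 nm emission and signal to noise measuring lysate protein binding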
[10] = tested on: Sonic hedgehog protein (Shh); assay: small-molecule binders of Shh protein, primary screen, biochemical, small-molecule microarray, 635/667 nm fluorescence (AID 1151); conditions: small-molecule microarray binding, 635 nm fluorescence; higher = more signal;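 further: Shh protein binding to compounds spotted on small-molecule microarray slides; score combines spot fluorescence intensity with signal-to-noise across triplicate slides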
[11] = E. coli DRC41 culture turbidity changes, primary screen, E. coli filamentation inducer project, strain DRC41, OD650, 48 h (AID 1152);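 further: E. coli MC1000 strain DRC41 lacking acrAB efflux pump and sulA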; conditions: E. coli DRC41 (acrAB sulA), higher = more signal, called active from +8 up or from −8 down
[12] = small-molecule binders of probe aLefty1, primary screen, biochemical, small-molecule microarray, 635/667 nm fluorescence (AID 1153); conditions: higher = more signal;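 further: score merges spot fluorescence with signal-to-noise ratio from the scanned slide images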
[13] = PSAC antagonists in infected red cells, primary screen, cell-based, P. falciparum Indochina, OD700, 1 h (AID 1154); conditions: P. falciparum Indochina infected RBC osmotic lysis, higher = more signal, called active from +8 up or from −8 down
[14] = PSAC antagonists in infected red cells, primary screen, cell-based, P. falciparum Indochina, OD700, 2 h (AID 1155);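 further: lysis reports solute entry through the parasite surface anion channel PSAC; channel blockers reduce lysis of infected cells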; conditions: P. falciparum Indochina infected erythrocytes, osmotic lysis OD700; higher = more signal, called active from +8 up or from −8 down
[15] = osmotic lysis modulators in infected erythrocytes, primary screen, PSAC antagonist project, cell-based, P. falciparum Indochina, OD700, 3 h (AID 1156); conditions: higher = more signal, called active from +8 up or from −8 down
[16] = PSAC antagonists in infected red cells, primary screen, cell-based, P. falciparum Indochina, OD700, 18 h (AID 1157); conditions: P. falciparum Indochina infected erythrocytes, osmotic lysis OD700, 18 h; higher = more signal, called active from +8 up or from −8 down
[17] = modulators of S6 phosphorylation in cells, primary screen, cell-based, A549, cytoblot, luminescence, serum-stimulated (AID 1158); conditions: A549 phospho-S6 cytoblot, 5 h, higher = more signal;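 further: serum-stimulated A549 lung adenocarcinoma cells; signal is phosphorylated S6 detected by cytoblot immunostaining with HRP secondary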
[18] = target: NADPH oxidase 2 (Homo sapiens) (UniProt P04839); assay: NOX2-dependent H2O2 signal modulators, primary screen, NOX inhibitor project, cell-based, HEK293-NOX2, PMA-stimulated, Amplex Red fluorescence (AID 1159); conditions: 45 min, higher = more signal, called active from +8 up or from −8 down; further: test concentration not given here
Sequence of NADPH oxidase 2 (Homo sapiens) (P04839 whole entry, looked up): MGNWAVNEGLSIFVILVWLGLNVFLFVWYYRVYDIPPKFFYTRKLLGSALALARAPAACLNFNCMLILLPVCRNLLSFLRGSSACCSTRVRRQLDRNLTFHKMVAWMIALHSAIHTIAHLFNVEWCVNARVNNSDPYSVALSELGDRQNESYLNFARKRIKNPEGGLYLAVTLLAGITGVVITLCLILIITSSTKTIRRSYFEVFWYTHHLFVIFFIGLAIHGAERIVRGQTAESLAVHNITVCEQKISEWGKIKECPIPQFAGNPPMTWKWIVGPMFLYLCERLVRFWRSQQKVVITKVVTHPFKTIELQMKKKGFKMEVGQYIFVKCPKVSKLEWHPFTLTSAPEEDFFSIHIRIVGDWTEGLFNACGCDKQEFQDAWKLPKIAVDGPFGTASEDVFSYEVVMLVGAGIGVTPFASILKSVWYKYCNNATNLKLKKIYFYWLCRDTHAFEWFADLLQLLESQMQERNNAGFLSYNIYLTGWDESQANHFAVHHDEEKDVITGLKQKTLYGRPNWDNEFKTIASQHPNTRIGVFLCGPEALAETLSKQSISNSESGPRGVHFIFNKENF

[19] = target: NADPH oxidase 4 (Homo sapiens) (UniProt Q9NPH5); assay: NOX4-dependent H2O2 signal modulators, primary screen, NOX inhibitor project, cell-based, HEK293-NOX4, tetracycline-induced, Amplex Red fluorescence (AID 1160); conditions: 45 min, higher = more signal, called active from +8 up or from −8 down
Sequence of NADPH oxidase 4 (Homo sapiens) (Q9NPH5 whole entry, looked up): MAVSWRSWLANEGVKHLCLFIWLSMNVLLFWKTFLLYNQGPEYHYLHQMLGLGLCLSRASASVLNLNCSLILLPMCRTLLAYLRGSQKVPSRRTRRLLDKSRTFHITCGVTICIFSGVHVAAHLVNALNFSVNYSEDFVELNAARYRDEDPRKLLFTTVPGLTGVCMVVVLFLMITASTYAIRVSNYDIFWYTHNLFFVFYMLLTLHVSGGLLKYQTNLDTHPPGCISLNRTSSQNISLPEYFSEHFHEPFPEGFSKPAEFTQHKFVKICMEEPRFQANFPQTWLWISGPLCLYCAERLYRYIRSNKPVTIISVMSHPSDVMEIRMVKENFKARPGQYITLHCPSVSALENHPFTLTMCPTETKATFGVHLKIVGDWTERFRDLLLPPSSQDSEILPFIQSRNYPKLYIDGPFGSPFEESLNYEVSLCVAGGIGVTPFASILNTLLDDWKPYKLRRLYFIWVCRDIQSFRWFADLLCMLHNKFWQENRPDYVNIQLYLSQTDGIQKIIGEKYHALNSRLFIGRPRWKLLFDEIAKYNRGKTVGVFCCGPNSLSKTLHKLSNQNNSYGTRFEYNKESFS

[20] = target: NADPH oxidase 5 (Homo sapiens) (UniProt Q96PH1); assay: NOX5-dependent H2O2 signal modulators, primary screen, NOX inhibitor project, cell-based, HEK293-NOX5, Amplex Red fluorescence (AID 1161); conditions: HEK293-NOX5, ionomycin, 45 min, higher = more signal
Sequence of NADPH oxidase 5 (Homo sapiens) (Q96PH1 whole entry, looked up): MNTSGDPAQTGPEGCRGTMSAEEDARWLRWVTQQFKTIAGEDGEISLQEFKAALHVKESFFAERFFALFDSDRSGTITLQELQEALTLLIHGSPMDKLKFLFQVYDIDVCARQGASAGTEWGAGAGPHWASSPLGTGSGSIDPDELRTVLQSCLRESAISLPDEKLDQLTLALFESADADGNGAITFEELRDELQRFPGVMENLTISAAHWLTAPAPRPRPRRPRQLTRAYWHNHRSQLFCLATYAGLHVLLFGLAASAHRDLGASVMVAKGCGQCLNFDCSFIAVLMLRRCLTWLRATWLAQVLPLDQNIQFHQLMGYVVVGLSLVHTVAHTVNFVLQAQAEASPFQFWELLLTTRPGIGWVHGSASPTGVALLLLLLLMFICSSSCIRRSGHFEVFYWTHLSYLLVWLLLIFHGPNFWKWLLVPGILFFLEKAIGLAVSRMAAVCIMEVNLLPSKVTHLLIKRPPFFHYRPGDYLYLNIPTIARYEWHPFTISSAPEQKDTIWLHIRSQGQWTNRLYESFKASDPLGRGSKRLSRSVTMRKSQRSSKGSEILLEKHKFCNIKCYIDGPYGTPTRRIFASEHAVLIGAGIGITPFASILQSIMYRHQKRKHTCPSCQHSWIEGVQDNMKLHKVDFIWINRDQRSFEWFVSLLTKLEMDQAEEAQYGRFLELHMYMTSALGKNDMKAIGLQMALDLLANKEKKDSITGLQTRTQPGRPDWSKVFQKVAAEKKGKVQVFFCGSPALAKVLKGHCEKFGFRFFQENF

Structure (SMILES)	composite z-score [1]	z-score [2]	z-score [3]	z-score [4]	z-score [5]	composite z-score [6]	composite z-score [7]	composite z-score (Torsin-1A (Homo sapiens) [8])	composite z-score (Torsin-1A (Homo sapiens) [9])	composite z-score [10]	z-score [11]	composite z-score [12]	z-score [13]	z-score [14]	z-score [15]	z-score [16]	z-score [17]	z-score [18]	z-score [19]	z-score [20]
COCCOC(=O)N1C(=O)[C@@]2(c3cc(C#CC4=CCCCC4)ccc31)[C@H](C(=O)N1CCc3cc(OC)c(OC)cc3C1)[C@H]1C(=O)O[C@H](c3ccccc3)[C@H](c3ccccc3)N1[C@@H]2c1ccc(OCCO)cc1	0.538	-0.571 (inactive)	-0.259 (inactive)	-0.475 (inactive)	-0.381 (inactive)	0.665	0.0649	0.304	0.295	1.38	-0.332 (inactive)	0.0752	3.71 (inactive)	1.19 (inactive)	-0.129 (inactive)	0.801 (inactive)	0.261	1.77 (inactive)	1.18 (inactive)	0.669
Cc1ccc(S[C@]2(C(=O)NC3CC3)CC(=O)N(C3Cc4ccccc4C3)[C@@H]2c2ccc(CO)cc2)cc1	-0.0244	-1.6 (inactive)	-0.401 (inactive)	0.324 (inactive)	-0.906 (inactive)	-0.75	-0.0136	-0.382	0.23	-0.766	2.26 (inactive)	0.0962	0.924 (inactive)	-0.578 (inactive)	-0.758 (inactive)	-0.876 (inactive)	0.827	-0.655 (inactive)	0.585 (inactive)	0.205
CCCC=C(CCC)[C@@H](NS(=O)(=O)c1cccs1)c1ccc(C(=O)OC)cc1	0.247	-3.88 (inactive)	0.276 (inactive)	0.201 (inactive)	0.91 (inactive)	1.37	0.16	-0.0907	0.647	-0.168	-1.35 (inactive)	0.133	1.19 (inactive)	0.0633 (inactive)	1.28 (inactive)	0.567 (inactive)	-1.13	-0.547 (inactive)	-3.59 (inactive)	0.708
COCCCN1C(=O)[C@@]2(c3ccc([N+](=O)[O-])cc3)CC(=O)N(C3CCCCC3)[C@@H]2c2ccc(CO)cc21	-0.0976	-0.253 (inactive)	0.0798 (inactive)	-0.761 (inactive)	-0.593 (inactive)	-0.226	-0.214	0.0116	-0.289	1.41	-0.0972 (inactive)	-0.35	-0.141 (inactive)	-0.063 (inactive)	-0.382 (inactive)	0.0583 (inactive)	-0.495	-2.14 (inactive)	-1.3 (inactive)	-0.379
CN1C2C=C(CCCO)C(C3C(=O)N(C(N)=O)C(=O)C32)C1c1ccc(CN2CCCC2)cc1 (stereo not given)	0.269	1.23 (inactive)	-0.938 (inactive)	-0.83 (inactive)	1.31 (inactive)	-0.411	-0.299	-0.14	-0.266	-0.138	0.0489 (inactive)	-0.189	0.114 (inactive)	0.229 (inactive)	-0.695 (inactive)	-0.11 (inactive)	-0.0852	-1.52 (inactive)	0.171 (inactive)	-0.0223
CCCC#C[Si](O[C@H](CC)c1cn([C@H](CO)Cc2ccccc2)nn1)(C(C)C)C(C)C	0.998	-0.727 (inactive)	-0.259 (inactive)	-0.388 (inactive)	-0.0711 (inactive)	0.949	-0.128	0.402	0.511	0.482	1.12 (inactive)	0.145	0.442 (inactive)	0.479 (inactive)	-1.31 (inactive)	0.752 (inactive)	-0.675	0.819 (inactive)	0.272 (inactive)	0.493
C=CC[C@]1(C(=O)N2CCCCC2)N=C(c2ccc(OCCCO)cc2)O[C@H]1c1ccccc1	0.15	-3.83 (inactive)	0.351 (inactive)	2.73 (inactive)	0.0819 (inactive)	0.224	0.573	0.29	1.11	-0.328	0.573 (inactive)	0.629	18.8 (active)	3.99 (inactive)	1.61 (inactive)	1.11 (inactive)	-0.232	0.186 (inactive)	-0.0137 (inactive)	-1.71
CC[C@@H]1C=C(C(=O)O)[C@H](c2ccco2)N1S(=O)(=O)c1ccc(C)cc1	-0.291	0.433 (inactive)	-0.187 (inactive)	-0.518 (inactive)	1.1 (inactive)	0.402	0.0228	-0.282	0.222	0.374	-0.0046 (inactive)	-0.148	1.96 (inactive)	1.37 (inactive)	-0.0701 (inactive)	0.953 (inactive)	0.123	0.152 (inactive)	-0.589 (inactive)	-0.764
